Inconclusive results are not listed. The source made the active and inactive calls. Calls come from the whole dose curve; as a rule, active = well fitted activation curve with a large enough effect in the signal ratio, with a control signal flat (not every such curve was filed as active); inconclusive = small, poorly fitted or top-dose-only effect, or a change in a side signal; inactive = flat fitted curve, though single readings scatter; the % refers to the signal ratio.

The nature of the experiment: Confirmation Concentration-Response Assay for Cell signaling CRE-BLA (Fsk stim). Particulars: CHO CRE-bla reporter (cAMP response element driving beta-lactamase), NKH477 EC10 stim, FRET ratio; series mostly up to 38.3 µM. An excerpt:
NIH Molecular Libraries Screening Centers Network [MLSCN] NIH Chemical Genomics Center [NCGC] MLSCN Grant: 1X01MH079867-01 Assay Provider: Marshall W. Nirenberg, U.S. National Heart, Lung and Blood Institute CRE beta-lactamase Assay Overview Memories persist for different lengths of time, from seconds or minutes to a lifetime. There are two kinds of memory: short-term memory (STM) and long-term memory (LTM). STM lasts for minutes to hours, which maybe mediated by modifications of molecules involved in synaptic functions. LTM lasts for days or longer, and may be due to the formation of new synapses or restructuring of existing synapses. LTM, but not STM, requires gene transcription and synthesis of proteins. CREB (cyclic-AMP Responsive Element Binding Protein) is one of the candidates plays an important role for enhancement of some types of LTM. CREB, a family of transcription factors, regulates the transcription of genes containing cAMP Responsive Elements (CRE). CRE is a nucleotide sequence often found in the promoter regions of genes that are binding sites for CREB. Using a beta-lactamase reporter-gene under control of cAMP responsive element, a cell-based assay [CellSensor(TM) CRE-bla CHO developed by Invitrogen Corp.] was used to measure forskolin-induced signaling. The selected compounds were measured for their ability to modulate positively the action of EC10 NKH 477, a water soluble forskolin, on reporter gene activity. Compounds were screened in a titration series in 1536-well format. Positive modulators were identified based on the AC50 values derived from the screening data.
NCGC Assay Protocol Summary 2000 cells/5uL in Opti-MEM medium containing 0.5% dialyzed FBS, 0.1 mM NEAA, 1 mM sodium pyruvate and 10 mM HEPES was dispensed into 1536-well plates and cells were cultured at 37 degrees Celsius overnight. Next day 23 nL of compounds or DMSO were delivered to each well using a pin tool, and 1uL of EC10 level of NKH 477, or EC100 level of IBMX, a PDE inhibitor, in the present of NKH 477, or assay medium was added. And then the plates were incubated at 37 degrees Celsius for 3 hours. 1 uL of CCF4-dye mixture was added to each well. After incubated at room temperature for 2 hours the plates were measured on an EnVision plate reader at Excitation 405nm, Emission1=460nm and Emission 2=530nm. The %Activity was determined from the ratio of 460nm/530nm. Keywords: NIH Roadmap, MLSCN, MLSMR, qHTS, NCGC, CRE, beta-lactamase reporter-gene assay.
As to `Cc1nn(-c2ccccc2)c2sc(C(=O)N(CC(=O)NC(C)(C)C)Cc3ccco3)cc12`, the Potency was 7.94 µM (active).

For the compound `O=C(c1cc(S(=O)(=O)N2CCOCC2)ccc1F)N1CCCc2ccccc21`, the Potency result was “inactive”.

As to `COc1ccc(/C(O)=C(\C#N)c2nc3ccccc3n2C)cc1OC`, the Potency is 15.8 µM (active).

With `CCN(C(=O)c1cn(C)c(=O)c2cc(OC)c(OC)cc12)c1cc(OC)ccc1OC`, the Potency entry is “inactive”.

As for `CCCN(CCC)c1nc2ccccc2n2c(C)nnc12`, the Potency was 12.6 µM (active).

Regarding `COC(=O)Nc1nc2ccc(C(=O)c3cccs3)cc2[nH]1`, the Potency is 0.794 µM (active).

On to `CCOC(=O)C1=C(CN2CCC(C)CC2)NC(=O)NC1c1ccc(Cl)cc1` (stereo not given), for which the Potency was 12.6 µM (active).

As to `CCCCCOC(=O)c1[nH]c2c(c1C)C(=O)CC(c1ccco1)C2` (stereo not given), the Potency was 0.251 µM (active).

As to `Cn1c(/C(C#N)=C/C2CC=CCC2)nc2ccccc21` (stereo not given), the Potency result is “inactive”.

`Cc1sc2nc(SCc3nc4ccccc4[nH]3)n(Cc3ccco3)c(=O)c2c1C`: the Potency was 1.26 µM (active).

For the compound `CC1CCc2c(sc3nc(C4CC4)nc(SCC(=O)NCc4ccco4)c23)C1` (stereo not given), the Potency result is “inactive”.

As to `CCc1nc(SCC(=O)N2CCc3ccccc32)c2oc3ccccc3c2n1`, the Potency is 10 µM (active).

In the case of `COc1cc(C2NC(=O)NC(C)=C2C(=O)OC(C)(C)C)ccc1OCC(N)=O` (stereo not given), the Potency entry was “inactive”.

For `Cc1cc(Nc2ccc3ccccc3c2)n2ncnc2n1`, the Potency entry is “inactive”.

On to `COC(=O)c1ccc(CSc2ccc3nnc(-c4cccc(F)c4)n3n2)o1`, for which the Potency is 15.8 µM (active).

For `COc1ccc(CCNC(=O)CSc2nc(C)nc3c2oc2ccccc23)cc1OC`, the Potency is 12.6 µM (active).

Regarding `CC1(C)Cc2c(sc3nc(SCC#N)n(C4CCCCC4)c(=O)c23)CO1`, the Potency was 20 µM (active).

With `O=c1[nH]c(SCc2ccccc2Cl)nc2c1cnn2-c1ccccc1`, the Potency was 3.98 µM (active).

Regarding `Cc1cc(-c2nnc3n2N=C(c2ccc(-c4ccccc4)cc2)CS3)n[nH]1`, the Potency is 12.6 µM (active).

Take `CCCN(CCC)CCNC(=O)c1cc2c(=O)n(C)c3ccccc3c2n1C`: the Potency result was “inactive”.

Turning to `CC[C@]1(O)C[C@@H]2CN(CCc3c([nH]c4ccccc34)[C@](C(=O)OC)(c3cc4c(cc3OC)N(C)[C@H]3[C@](O)(C(=O)OC)[C@@H](C(=O)OC)[C@@]5(CC)C=CCN6CC[C@@]43[C@@H]65)C2)C1`, the Potency was 0.0631 µM (active).

In the case of `COc1cc(-c2cc(=O)c3ccccc3o2)ccc1O`, the Potency is 15.8 µM (active).

In the case of `Fc1ccc(CSc2ncnc3c2oc2ccccc23)cc1`, the Potency is 10 µM (active).

Regarding `CCN(CC)c1nc2ccccc2n2cnnc12`, the Potency was 15.8 µM (active).

As to `COC(=O)c1ccc(CSc2nc3c(cnn3-c3ccc(F)cc3)c(=O)[nH]2)o1`, the Potency was 15.8 µM (active).

With `Nc1nc(CSCc2ccccc2)nc(N2CCOCC2)n1`, the Potency entry is “inactive”.

In the case of `Cc1cc(N2CCN(S(=O)(=O)c3ccc4c(c3)OCCO4)CC2)n2ncnc2n1`, the Potency was 3.16 µM (active).

In the case of `CCCN(C#N)c1nc(NCC)nc(NC(C)C)n1`, the Potency is 12.6 µM (active).

With `CCc1nc(Nc2ccc3nccnc3c2)c2oc3ccccc3c2n1`, the Potency is 1.58 µM (active).

As to `Cn1c(C(=O)NCCCN2CCCC2=O)cc2c(=O)n(C)c3ccccc3c21`, the Potency was 25.1 µM (active).

As to `O=S(=O)(Nc1cccc(-c2nc3cccnc3s2)c1)c1ccc2c(c1)OCCO2`, the Potency is 10 µM (active).

For `Cn1c(/C(C#N)=C/Nc2ccccn2)nc2ccccc21`, the Potency result was “inactive”.

For the compound `Fc1ccc(C2=Nn3c(Cc4ccccc4)nnc3SC2)cc1`, the Potency entry is “inactive”.

As for `Cc1cc(C)n(-c2nc(Nc3ccccc3)nc(-n3nc(C)cc3C)n2)n1`, the Potency result was “inactive”.

As to `O=C(Nc1ccccc1O)c1cc(S(=O)(=O)N2CCOCC2)ccc1Cl`, the Potency entry was “inactive”.

On to `CCOC(=O)c1ccccc1NC(=O)c1cc(S(=O)(=O)N2CCOCC2)ccc1F`, for which the Potency was 12.6 µM (active).

Consider `CN1C(=O)NC(c2ccccc2)C2=C1CN(Cc1ccccc1)C2=O` (stereo not given), for which the Potency entry is “inactive”.

Regarding `Cc1ccc(-n2ncc3c(=O)[nH]c(SCC(=O)N4CCOCC4)nc32)cc1`, the Potency result is “inactive”.

Consider `CCc1nc2nc(C)cc(Nc3cccc(C(F)(F)F)c3)n2n1`, for which the Potency was 7.94 µM (active).

In the case of `CN(C)c1nc(N(C)C)nc(N(C)C)n1`, the Potency result was “inactive”.
